# T cruzi growth-1 – blocks T. cruzi growth in NIH3T3 culture | 77,000 tested, 5.9% active | T. cruzi beta-gal in NIH3T3, GalScreen luminescence, 90 h | inhibition, % at 8.34 µM;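 active means mean inhibition above about 93%, with at least 55% of replicates each passing it, limit read from the data, passing the limit was not always enough; inconclusive means only one of those two conditions holds; inactive means neither condition holds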
# Pf Dd2 inh – inhibitors of Plasmodium falciparum Dd2 growth | P. falciparum Dd2 growth, SYBR Green, 72 h; hits give low values | activity change, % at 10 µM | 94,000 tested, 2.3% active; in the data active means activity change below about -80%; inconclusive means no clear call, values can overlap the other calls
# C diff HTS – C. difficile growth inhibition | Clostridium difficile clinical isolate growth, OD600, 24 h; hits give low values | growth activity, negative = inhibition, % at 16 µg/mL (by protocol) | 86,000 tested, 0.25% active | AID 1259249;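 active means mean growth activity at or below -80% and every replicate also at or below -80%; inconclusive means mean at or below -80% but some replicate above -80%; inactive means mean growth activity above -80%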
# T cruzi growth-2 – blocks T. cruzi growth in NIH3T3 host cells; inhibition, % at 8.35 µM; T. cruzi beta-gal in NIH3T3, GalScreen luminescence, 90 h; shares compounds with T cruzi growth-1; 5,600 tested, 72% active;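 active means mean replicate inhibition above about 95% and at least 55% of replicates individually reaching it, limit read from the data; inconclusive means only one of the two criteria is met; inactive means neither criterion is met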
# T cruzi growth-3 – inhibitors of T. cruzi proliferation; inhibition, % at 2.09 µM; shares compounds with T cruzi growth-1; AID 651740; T. cruzi beta-gal in NIH3T3, GalScreen luminescence, 90 h; 5,600 tested, 21% active;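 active means mean inhibition above about 95%, with at least 55% of replicates also reaching it, limit read from the data; inconclusive means meets just one of the two conditions; inactive means meets neither condition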
# NIH3T3 tox – NIH/3T3 (mouse) viability loss; shares compounds with T cruzi growth-1; NIH/3T3 viability, CellTiter-Glo ATP luminescence, 90 h; cytotoxicity (signal decrease), % at 8.35 µM; 5,600 tested, 14% active;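 active means mean signal decrease across replicates above about 35% based on untreated-well scatter, with enough replicates individually passing, limit read from the data; inconclusive means no rule stated though some were filed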
# NIH3T3 tox 2 – cytotoxicity in mouse NIH/3T3 fibroblasts; shares compounds with T cruzi growth-1; NIH/3T3 viability, CellTiter-Glo ATP luminescence, 90 h; inhibition, % at 24.9 µM; 5,600 tested, 56% active;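 active means mean loss of cell viability signal at or above a set limit, and enough replicates individually reaching it; inconclusive means meets only the mean limit or only the replicate share; inactive means meets neither condition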
# A number is an active result; i = inactive; ? = inconclusive; nt = not tested or not shown. Only some compounds are listed: those with a hit (about 6.8% of all), similar ones and a draw of the others.
SMILES,T cruzi growth-1,Pf Dd2 inh,C diff HTS,T cruzi growth-2,T cruzi growth-3,NIH3T3 tox,NIH3T3 tox 2
CCNC(=O)C[C@@H]1C=C[C@@H](NC(=O)C2CCC2)[C@@H](CO)O1,nt,nt,i,nt,nt,nt,nt
Cc1ccc(S(=O)(=O)N(C)C[C@H]2Oc3ncc(C#CCC(C)C)cc3C(=O)N([C@@H](C)CO)C[C@@H]2C)cc1,124,i,i,110,i,i,93
CC(C)NC(=O)N(C)C[C@@H]1Oc2ncc(C#CC3CC3)cc2C(=O)N([C@H](C)CO)C[C@H]1C,nt,i,i,nt,nt,nt,nt
O=C(c1ccc2c(c1)OCO2)N1CCCCN2[C@H](C1)[C@@H](c1ccc(-c3ccccc3)cc1)[C@@H]2CO,i,i,i,nt,nt,nt,nt
C[C@H]1CN([C@@H](C)CO)C(=O)c2cccc(NC(=O)Nc3ccc(C(F)(F)F)cc3)c2O[C@H]1CN(C)Cc1ccc2c(c1)OCO2,99,i,nt,106,103,i,98
Cc1ccc(S(=O)(=O)N(C)C[C@@H]2OCCCC[C@H](C)Oc3ccc(NS(=O)(=O)c4cccs4)cc3C(=O)N([C@H](C)CO)C[C@@H]2C)cc1,119.0,i,nt,95.7,i,i,i
CNC[C@@H]1Oc2cc(C#Cc3cccnc3)ccc2S(=O)(=O)N([C@H](C)CO)C[C@H]1C,i,i,i,nt,nt,nt,nt
N#C[C@H]1[C@H](c2ccccc2-c2ccccc2)[C@H](CO)N1C(=O)NC1CCCCC1,nt,i,i,nt,nt,nt,nt
C[C@@H]1CN([C@@H](C)CO)C(=O)c2cc(NC(=O)Nc3cccc4ccccc34)ccc2O[C@H]1CN(C)Cc1ccc(C(F)(F)F)cc1,96,i,i,106,i,i,i
COc1ccccc1S(=O)(=O)N[C@@H]1C=C[C@@H](CC(=O)NCc2cc(F)cc(F)c2)O[C@@H]1CO,i,i,nt,nt,nt,nt,nt
C[C@H](CO)N1C[C@H](C)[C@H](CN(C)C(=O)Cc2ccncc2)Oc2cc(C#Cc3ccccc3F)ccc2S1(=O)=O,nt,i,i,nt,nt,nt,nt
CC(C)NC(=O)N1CCCCN2[C@H](C1)[C@@H](c1ccc(Br)cc1)[C@@H]2CO,i,i,i,nt,nt,nt,nt
Cc1ccccc1S(=O)(=O)N1CCCCN2[C@H](C1)[C@H](c1ccc(C#CCN(C)C)cc1)[C@@H]2CO,98,i,i,110,i,i,83
C[C@@H]1CN([C@H](C)CO)C(=O)c2cccc(NC(=O)Nc3ccccc3)c2O[C@H]1CN(C)Cc1ccc(C(=O)Nc2ccccc2N)cc1,i,i,i,nt,nt,nt,nt
COc1cccc(CN(C)C[C@@H]2OCc3cn(nn3)CCCC(=O)N([C@@H](C)CO)C[C@@H]2C)c1,i,i,i,nt,nt,nt,nt
C[C@@H]1CN([C@@H](C)CO)C(=O)c2cc(NC(=O)c3ccncc3)ccc2O[C@@H]1CN(C)C(=O)NC1CCCCC1,nt,i,i,nt,nt,nt,nt
C[C@@H]1CCCCO[C@@H](CN(C)C(=O)Nc2ccc3c(c2)OCO3)[C@@H](C)CN([C@@H](C)CO)C(=O)c2cc(N(C)C)ccc2O1,i,nt,i,nt,nt,nt,nt
CCCNC(=O)Nc1ccc2c(c1)OC[C@H](C)N(Cc1cccnc1)C[C@H](C)[C@H](OC)CN(C)C2=O,i,i,nt,nt,nt,nt,nt
COc1ccc(-c2ccc([C@H]3[C@H]4CN(S(=O)(=O)c5cccs5)CCCCN4[C@H]3CO)cc2)cc1,113,i,i,108,i,i,i
COc1ccc2c3c([nH]c2c1)[C@H](CO)N(Cc1ccccc1)CC31CN(C(C)=O)C1,nt,i,i,nt,nt,nt,nt
C[C@H]1CN([C@@H](C)CO)C(=O)c2cc(NC(=O)Nc3ccc(C(F)(F)F)cc3)ccc2O[C@@H]1CN(C)Cc1ccc(Cl)c(Cl)c1,i,i,i,nt,nt,nt,nt
N#C[C@H]1[C@@H](c2ccc(C3=CCCCC3)cc2)[C@@H](CO)N1C(=O)NC1CCCC1,nt,i,i,nt,nt,nt,nt
O=C(C[C@@H]1CC[C@H]2[C@@H](COC[C@H](O)CN2Cc2ccc(Cl)cc2)O1)NCc1ccccc1Cl,i,i,i,nt,nt,nt,nt
C[C@H](CO)N1C[C@H](C)[C@@H](CN(C)C(=O)C2CC2)Oc2cc(C3=CCCCC3)ccc2S1(=O)=O,i,i,i,nt,nt,nt,nt
O=S(=O)(c1cccs1)N1CCCCN2[C@H](CO)[C@H](c3ccc(Br)cc3)[C@@H]2C1,114,i,i,100,i,i,30
SMILES,T cruzi growth-1,Pf Dd2 inh,C diff HTS,T cruzi growth-2,T cruzi growth-3,NIH3T3 tox,NIH3T3 tox 2
Cc1ccccc1-c1ccc([C@H]2[C@H](CO)N3CCCCN(S(=O)(=O)c4cn(C)cn4)C[C@@H]23)cc1,i,i,i,nt,nt,nt,nt
CN(C)C(=O)c1cccc(-c2ccc([C@H]3[C@H](CO)N4CCCCN(C(=O)C5CCC5)C[C@@H]34)cc2)c1,101.7,i,i,99.4,?,i,i
CN(C)C(=O)[C@H]1[C@H](CO)[C@H]2Cn3c(ccc(-c4ccccc4)c3=O)[C@H]2N1C(=O)c1ccccn1,i,nt,i,nt,nt,nt,nt
COc1ccc2c3c([nH]c2c1)[C@@H](CO)N(Cc1ccc(Cl)cc1)CC31CN(S(C)(=O)=O)C1,nt,i,i,nt,nt,nt,nt
COc1ccc(-c2cn(CC[C@H]3CC[C@H](NS(=O)(=O)c4ccccc4C)[C@@H](CO)O3)nn2)cc1,i,i,i,nt,nt,nt,nt
CCCN(C)C[C@H]1Oc2ncc(C#Cc3ccccc3OC)cc2C(=O)N([C@@H](C)CO)C[C@H]1C,nt,i,nt,nt,nt,nt,nt
COc1ccc2c3c(n(C)c2c1)[C@H](CO)N(C(=O)Nc1ccc(F)cc1)CC31CN(S(=O)(=O)c2cccc(C)c2)C1,nt,i,i,nt,nt,nt,nt
CN(C)C(=O)c1ccc(-c2ccc3c(c2)[C@@H]2[C@@H](CCN2C(=O)C2CC2)[C@@H](CO)N3C)cc1,i,i,i,nt,nt,nt,nt
CO[C@@H]1CN(C)C(=O)c2cc(NS(C)(=O)=O)ccc2OC[C@@H](C)N(CC2CCCCC2)C[C@@H]1C,i,i,nt,nt,nt,nt,nt
CO[C@@H]1CN(C)C(=O)c2cc(NC(=O)Nc3ccccc3Cl)ccc2OC[C@@H](C)N(C(C)=O)C[C@H]1C,i,i,nt,nt,nt,nt,nt
C[C@@H]1CCCCO[C@H](CN(C)C(=O)Nc2ccc3c(c2)OCO3)[C@H](C)CN([C@H](C)CO)C(=O)c2cc(NS(=O)(=O)c3cccs3)ccc2O1,i,i,i,nt,nt,nt,nt
COc1ccc(NC(=O)Nc2ccc3c(c2)CC(=O)N([C@H](C)CO)C[C@@H](C)[C@H](CN(C)CC2CC2)O3)cc1,i,i,i,nt,nt,nt,nt
C[C@@H]1CN([C@H](C)CO)C(=O)c2cc(NC(=O)c3ccccc3)ccc2O[C@@H](C)CCCCO[C@H]1CN(C)Cc1ccccc1,103,i,i,113,i,i,89
Cc1ccc(-c2ccc3c(c2)O[C@@H](CN(C)Cc2cccnc2)[C@@H](C)CN([C@H](C)CO)S3(=O)=O)cc1,104,i,i,107,102,62,31
CNC[C@H]1Oc2cc(C#Cc3ccccn3)ccc2S(=O)(=O)N([C@@H](C)CO)C[C@@H]1C,101,i,i,111,i,i,i
